High-throughput results from PubChem.
Most compounds without a hit are left out; they make up all but 1.5% or so of the library.
KAT2A inh – GCN5L2 (KAT2A) acetyltransferase inhibition; GCN5L2 HAT assay, ThioGlo1 CoA-SH fluorescence; AID 504327; actives 0.21% (n = 390,000); Potency, µM (top dose mostly 58.9 µM), for the others: top-dose activity change, negative = inhibition, usual class: inhibitors; note: potency is the fitted concentration of half-maximal effect
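ThioGlo1-coupled HAT assay: 20nM GCN5L2, 70uM acetyl-CoA, 75uM H3(1-25) peptide, pH 7.5. Fluorescence read at 340/540nm at start and after 20 min at room temperature.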
BLM inh – inhibitors of human Bloom syndrome helicase BLM; Potency, µM (series often up to 56.1 µM), inactives show at the highest dose activity change, negative = inhibition, hits mostly inhibitors; recombinant BLM DNA unwinding, fluorescence dequenching; actives 0.2% (n = 350,000); P54132;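 note: potency is the fitted concentration of half-maximal effect; plate controls were vehicle for no effect and no enzyme for full effect; nearly all actives have a fitted effect of over 35% in size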
PI5P4Ka inh – PI5P4K alpha (human) kinase inhibition | PI5P4Kalpha enzyme, ADP-Glo luminescence, 60 min; active compounds read low | P48426 | actives 1.2% (n = 330,000) | max response, %; active = max response of -50% or lower; inconclusive = between -30% and -50%; inactive = -30% or higher; note: value at the top dose of about 77 µM
Target sequence (P48426 whole entry, looked up): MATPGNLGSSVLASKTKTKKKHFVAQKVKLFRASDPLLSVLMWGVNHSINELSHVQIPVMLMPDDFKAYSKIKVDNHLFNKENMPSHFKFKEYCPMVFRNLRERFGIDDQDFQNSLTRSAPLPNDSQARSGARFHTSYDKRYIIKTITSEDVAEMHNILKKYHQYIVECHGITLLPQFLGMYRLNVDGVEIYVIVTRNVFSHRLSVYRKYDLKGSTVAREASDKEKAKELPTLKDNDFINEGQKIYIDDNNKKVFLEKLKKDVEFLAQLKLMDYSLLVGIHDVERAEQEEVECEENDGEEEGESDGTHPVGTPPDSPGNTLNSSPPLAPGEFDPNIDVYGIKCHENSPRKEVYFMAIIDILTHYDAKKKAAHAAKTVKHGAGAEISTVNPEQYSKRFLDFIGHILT
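Controls without substrate or without enzyme flank wells where PI5P4Kalpha converts substrate using 5 microM ATP (final). Incubation lasts 60 minutes at room temperature; ADP formed is read by ADP-Glo luminescence.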
FEN1 inhibitor – blocks human flap endonuclease 1 | Potency, µM (doses to about 114 µM), for inactives: top-dose activity change, negative = inhibition, actives largely listed as inhibitors | actives 0.35% (n = 390,000) | Recombinant FEN1 flap cleavage, fluorescence, 15 min | AID 588795; note: potency is the fitted concentration of half-maximal effect; nearly all actives have a fitted effect of over 65% in size
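FEN1 at 10 nM preincubated with compounds 15 min at room temperature, then flap DNA substrate added at 50 nM final. Signal read at 0 and 15 min; concentration-response fitted with four-parameter Hill equation.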
RECQ1 inh-1 – RECQ1 (human) helicase inhibition; RECQ1 DNA unwinding, red fluorescence kinetic read; Potency, µM (doses to about 57.3 µM), for the others: at the top dose activity, negative = inhibition, most hits filed as inhibitors; P46063; actives 0.54% (n = 240,000); AID 2549;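 note: potency is the fitted concentration of half-maximal effect; plate controls were vehicle for no effect and no enzyme for full effect; nearly all actives have a fitted effect of over 30% in size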
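RECQ1T1 50 nM; forked duplex (20 bp + 30-nt ss tails) 200 nM, ATP 2 mM final; pH 8.0, 2 mM MgCl2, 2.5 ug/ml poly(dI-dC); 15 min compound preincubation; discontinuous kinetic read over 2 h at RT.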
APEX1 inh – blocks human APE1 abasic DNA cleavage; recombinant APE1, TAMRA/BHQ-2 abasic DNA cleavage fluorescence; Potency, µM (top dose mostly 65.8 µM), for the others: top-dose activity change, negative = inhibition, actives largely listed as inhibitors; actives 0.35% (n = 350,000); AID 2517;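 note: potency is the fitted concentration of half-maximal effect; plate controls were vehicle for no effect and reference inhibitor for full effect; nearly all actives have a fitted effect of over 55% in size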
Target sequence (P27695 whole entry, looked up): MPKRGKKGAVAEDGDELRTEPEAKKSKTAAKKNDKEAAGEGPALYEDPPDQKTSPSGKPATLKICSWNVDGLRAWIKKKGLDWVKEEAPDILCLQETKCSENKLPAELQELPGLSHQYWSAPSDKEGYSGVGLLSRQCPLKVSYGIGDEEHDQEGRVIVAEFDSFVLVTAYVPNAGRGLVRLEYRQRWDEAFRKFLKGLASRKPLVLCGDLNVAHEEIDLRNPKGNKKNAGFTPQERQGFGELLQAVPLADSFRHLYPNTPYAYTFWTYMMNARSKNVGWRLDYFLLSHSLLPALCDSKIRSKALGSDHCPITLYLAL
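Kinetic fluorescence read (525 ex/598 em nm, three reads 60 s apart) of AP-site incision; signal = third minus first read. Enzyme 0.75 nM, dual-labelled THF duplex 50 nM, compound preincubation 15 min RT.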
RECQ1 conf – confirmation of human RECQ1 helicase inhibitors; RECQ1 helicase DNA unwinding, fluorescence; Potency, µM (doses to about 229 µM), for the others: top-dose activity change, negative = inhibition, hits mostly inhibitors; actives 28% (n = 610); shares compounds with RECQ1 inh-1; note: potency is the fitted concentration of half-maximal effect; nearly all actives have a fitted effect of over 45% in size
RECQ1 ADP FP – displaces ADP in a fluorescence polarization counter-screen for RECQ1 hits | Potency, µM (series often up to 228 µM), without a hit: top-dose activity change, negative = inhibition, most hits filed as inhibitors | shares compounds with RECQ1 inh-1 | ADP fluorescence polarization displacement counterscreen | actives 27% (n = 530); note: potency is the fitted concentration of half-maximal effect; nearly all actives have a fitted effect of over 45% in size
RECQ1 inh-2 – confirmation of human RECQ1 helicase inhibitors; shares compounds with RECQ1 inh-1; recombinant RECQ1 DNA unwinding, red fluorescence; Potency, µM (top dose mostly 119 µM), for the others: at the top dose activity, negative = inhibition, hits mostly inhibitors; actives 15% (n = 1,100); AID 504841; note: potency is the fitted concentration of half-maximal effect; nearly all actives have a fitted effect of over 50% in size
* hit, by the source's call; i = inactive; ? = inconclusive; nt = no result given; ! = not confirmed by another sample; [ ] = remark or other dose. Unless noted, calls come from the whole dose curve; as a rule, active = well fitted curve in the direction sought with a large enough effect; inconclusive = small, poorly fitted or top-dose-only effect, or another doubt; inactive = no such curve, though single readings can be large; an effect the other way counts as inactive or inconclusive. Unless noted, % is set by controls: 0 for no effect and ±100 for the full control effect.

SMILES | KAT2A inh | BLM inh | PI5P4Ka inh | FEN1 inhibitor | RECQ1 inh-1 | APEX1 inh | RECQ1 conf | RECQ1 ADP FP | RECQ1 inh-2
COc1ccccc1C1CC(=O)Oc2cc3c(cc21)OCO3 (stereo not drawn) | 28µM* | -30%[75.6 µM] | nt | nt | 35µM* | 32µM* | nt | nt | 28µM*
CC(C)C[C@H](NC(=O)[C@H](Cc1ccccc1)NC(=O)[C@@H]1CCCN1C(=O)[C@H](CC(=O)O)NC(=O)[C@@H]1CCC(=O)N1)C(=O)N[C@@H](CCCN=C(N)N)C(=O)N[C@@H](Cc1ccccc1)C(N)=O | 40% | 1% | nt | nt | -11% | ? | nt | nt | nt
O=C(CSc1ncnc2scc(-c3ccccc3)c12)N1CCN(Cc2ccc3c(c2)OCO3)CC1 | ? | -17% | ? | 0% | 13µM* | 0% | ? | nt | -24%
Cc1ccc(OCC(O)Cn2c3ccccc3c3ccccc32)cc1 (stereo not drawn) | 1% | -10% | nt | -7% | ? | -4% | nt | nt | -48%
CC1(C)Nc2cccc3c(N=Nc4ccc(N=Nc5ccccc5)c5ccccc45)ccc(c23)N1 | nt | nt | nt | -19% | nt | nt | nt | nt | nt
COC(=O)c1ccccc1NC(=O)CCS(=O)(=O)c1ccc(Br)cc1 | -9% | 2% | ? | ? | 32µM* | ? | nt | nt | ?
Cc1ccc(Cn2c(=S)[nH]c3ccc(N4CCOCC4)cc3c2=O)o1 | ? | -29% | nt | ? | 18µM* | ? | ? | 50µM* | nt
COc1ccccc1O | 0% | -3% | 5 | 1% | -2% | -17% | nt | nt | nt
Cc1ccc(CNC(=O)C(Cc2ccccc2)NS(=O)(=O)c2ccc3c(c2)CCC(=O)N3)cc1 (stereo not drawn) | 1% | 0% | -2 | 0% | -4% | -2% | -6% | 11% | nt
COc1ccc(-c2csc(NC(=O)c3ccc(S(=O)(=O)N4CCc5ccccc5C4)cc3)n2)cc1 | -3% | 2% | 6 | 7% | -4% | 12% | -7% | 5% | nt
COc1ccccc1-c1csc(NC(=O)c2cc(-c3cccs3)nc3ccccc23)n1 | -9% | -15% | 18 | -2% | ? | 15% | nt | nt | -13%
C#CCNC(=O)C1=C[C@H](c2ccc(C(F)(F)F)cc2)C[C@H](OCc2ccc(CO)cc2)O1 | -3% | 3% | -9 | -17% | -10% | ? | nt | nt | nt
CC1(C)N=C(c2ccc(Cl)cc2)C(=O)N1 | 13% | 1% | nt | 5% | 35µM* | -1% | nt | nt | ?
CCCCN(CC)c1nc(C)nc2c1c(C)c(C)n2-c1c(C)cc(C)cc1C | 7% | -10% | nt | nt | -5% | -1% | nt | nt | nt
Clc1ccccc1N1CCN(c2ncnc3nc[nH]c23)CC1 | -3% | -1% | -1 | -3% | 28µM* | -1% | nt | nt | ?
Clc1ccc(Nc2nc(Nc3ccc(Cl)cc3)nc(N3CCOCC3)n2)cc1 | nt | nt | nt | 1% | nt | nt | nt | nt | nt
COc1cccc2c1C(=O)c1c(O)c3c(c(O)c1C2=O)C[C@](O)(C(=O)CO)C[C@H]3O[C@@H]1C[C@H](N)[C@H](O)[C@H](C)O1 | -6%[21.4 µM] | ? | nt | nt | 8.9µM* | 11µM* | 63µM* | 1.1µM* | nt
COc1ccc2nc(N3CCCC3)c(C#N)cc2c1 | -7% | -7% | nt | 1% | -4% | -3% | nt | nt | nt
COc1cccc(F)c1C(=O)NC(=O)Nc1ccc2nc(C)oc2c1 | -8% | -6% | -3 | 7% | 35µM* | ? | nt | nt | 26%
O=C(O)c1ccccc1-c1ccc(/C=C/c2cc(C(F)(F)F)[nH]c(=O)n2)o1 | 0% | -3% | ? | -32% | ? | 0% | nt | nt | 79µM*
O=C(C[n+]1ccccc1Cl)c1ccc2ccccc2c1 | nt | nt | nt | -9% | nt | nt | nt | nt | nt
COc1ccc(C2=NC(c3ccc(Cl)cc3)C(c3ccc(Cl)cc3)N2C(=O)N2CCNC(=O)C2)c(OC(C)C)c1 (stereo not drawn) | -21% | -17% | nt | nt | -17% | -2% | nt | nt | nt
Brc1cccc[n+]1Cc1ccccc1C[n+]1ccccc1Br | nt | nt | nt | -12% | nt | nt | nt | nt | nt
CC(C)[C@H](NS(=O)(=O)c1ccc2c(c1)OCCO2)C(=O)OCC(=O)Nc1ccccc1Cl | -1% | -2% | 4 | -7% | -3% | -4% | nt | nt | nt
CCn1c(CCCOc2ccc(Cl)cc2Cl)nnc1SCC(=O)Nc1cccc(F)c1 | 2% | -3% | nt | -2% | 13µM* | -2% | 10%[114 µM] | -12%[91.9 µM] | -15%
SMILES | KAT2A inh | BLM inh | PI5P4Ka inh | FEN1 inhibitor | RECQ1 inh-1 | APEX1 inh | RECQ1 conf | RECQ1 ADP FP | RECQ1 inh-2
C[C@]12C=CC(=O)C=C1[C@@H](F)C[C@@H]1[C@@H]2[C@@H](O)C[C@@]2(C)[C@H]1CC[C@]2(O)C(=O)CO | nt | nt | nt | nt | nt | 2% | nt | nt | nt
O=C(N/N=C/c1ccc[nH]1)c1ccccc1O | -1% | -4% | -12 | 4% | 3.5µM* | 18% | 8%[114 µM] | 14%[91.9 µM] | nt
CC1(OC(=O)c2cnc3ccccc3n2)C(=O)C=C2C=C(C3CC3)OC=C2C1=O (stereo not drawn) | nt | -1% | nt | nt | 13µM* | -4% | nt | nt | -27%
COC(=O)C1=C(C(=O)OC)[C@@H]2N(C)c3ccccc3[C@@]23C[C@@H](C(=O)OC)N(S(=O)(=O)c2ccc(C)cc2)C3=N1 | nt | -3%[12.4 µM] | nt | nt | -10%[11.5 µM] | 2%[12.4 µM] | nt | nt | nt
CN(C)CCCN1C(=O)c2cc3ccccc3cc2C1=O | -3% | -2% | 4 | 1% | nt | -9% | nt | nt | nt
O=C(CN1C(=O)S/C(=C/C=C/c2ccccc2)C1=O)Nc1ccc(C(=O)O)cc1 | -19% | -13% | -9 | -33% | i | 4% | nt | nt | nt
COc1cccc(NC(=O)CC2S/C(=N\S(=O)(=O)c3ccccc3)N(c3ccccc3)C2=O)c1 (stereo not drawn) | -4% | -5% | -3 | -1% | 40µM* | 11% | nt | nt | -9%
O=C(/C=C/c1ccco1)NCC1OCCc2ccccc21 (stereo not drawn) | -27% | ? | -70* | ? | ? | ? | nt | nt | 6.3µM*
COc1ccc(CNCC(O)(c2ccc(Cl)cc2)c2ccc(Cl)cc2)cc1OC | 5% | -14% | 0 | -13% | 14µM* | -2% | ? | 22µM* | nt
CCc1cc(C(=O)Cc2cnn(-c3ccccc3)c2)c(O)cc1O | -28% | -12% | -1 | ? | 1% | 0% | nt | nt | nt
